In PubChem BioAssay (NCATS):
Results filed as inconclusive are left out. Calls of active or inactive are those of the source. Calls come from the whole dose curve; as a rule, active = well fitted inhibition curve with a large enough effect; inconclusive = small, poorly fitted or top-dose-only effect; inactive = flat fitted curve, though single readings scatter.

Assays:
Experiment in all cases: qHTS profiling for inhibitors of Plasmodium falciparum proliferation (AID 504749); note: nearly all actives have a fitted effect of over 60% in size
Conditions in all cases: P. falciparum in erythrocytes, SYBR Green DNA, 72 h; series mostly up to 28.7 µM
[1] = tested on: CP191
How it was run: (§1)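 Readout was DNA-dye fluorescence from lysed cultures, ex 485/em 535 nm. Parasitized red cells had grown 72 h with compound; data scaled between 0.29 uM artemisinin and DMSO wells and corrected using vehicle-only plates.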

[2] = tested on: CP192
How it was run: as §1

[3] = tested on: CP194
How it was run: as §1

[4] = tested on: CP201
How it was run: as §1

[5] = tested on: CP211
How it was run: as §1

[6] = tested on: CP215
How it was run: as §1

[7] = tested on: CP217
How it was run: as §1

[8] = tested on: CP237
How it was run: as §1

[9] = tested on: CP238
How it was run: as §1

[10] = tested on: CP247
How it was run: as §1

[11] = tested on: CP250
How it was run: as §1

[12] = tested on: CP252
How it was run: as §1

[13] = tested on: CP256
How it was run: as §1

[14] = tested on: CP260
How it was run: as §1

[15] = tested on: CP262
How it was run: as §1

[16] = tested on: CP265
How it was run: as §1

[17] = tested on: CP266
How it was run: as §1

[18] = tested on: CP268
How it was run: as §1

[19] = tested on: CP269
How it was run: as §1

[20] = tested on: CP203
How it was run: as §1

Measured: Potency
Potency is the fitted concentration of half-maximal effect.

O=C(NC1CCN(CCc2c[nH]c3ccccc23)CC1)c1ccccc1
active: [1] 8.91 µM
not listed: [20]
inactive: all other assays above

Oc1c(Cl)cc(Cl)c(Cl)c1Cc1c(O)c(Cl)cc(Cl)c1Cl
inactive: [13]
active: [1] 8.91 µM | [3] 10.7 µM | [4] 10.7 µM | [20] 7.57 µM | [5] 12 µM | [6] 7.57 µM | [7] 8.91 µM | [8] 11.2 µM | [9] 10 µM | [10] 8.91 µM | [12] 8.91 µM

O=C(O)CCNC(=O)c1ccccc1
not listed: [2] | [17]
inactive: all other assays above

CNCCc1ccccn1
not listed: [4]
inactive: all other assays above

CCCCCN=C(N)N/N=C/c1c[nH]c2ccc(OC)cc12
inactive: [2] | [15]
active: [1] 7.94 µM | [8] 5.01 µM | [14] 5.01 µM | [16] 4.47 µM | [19] 13.5 µM

NC(=O)C1(N2CCCCC2)CCN(CCCC(=O)c2ccc(F)cc2)CC1
not listed: [3] | [8] | [10] | [14] | [16]
inactive: all other assays above

CN1CCC(OC(c2ccccc2)c2ccccc2)CC1
active: [14] 3.98 µM | [16] 3.55 µM
inactive: [1] | [2] | [4] | [11] | [17]

CCOC(=O)C(C#N)=C(c1ccccc1)c1ccccc1
not listed: [2]
inactive: all other assays above

CCCCc1cc2ccccc2c(OCCN(C)C)n1
not listed: [6] | [8]
inactive: all other assays above

CCC(C(=O)OCCOCCN(CC)CC)c1ccccc1 (centres undefined)
active: [8] 11.2 µM
not listed: [3] | [16] | [20]
inactive: all other assays above

CC(C)NCC(O)c1ccc2ccccc2c1 (centres undefined)
active: [1] 11.2 µM | [3] 10.7 µM | [20] 12 µM | [6] 10.7 µM | [7] 8.91 µM | [8] 4.47 µM | [9] 10 µM | [10] 7.94 µM | [12] 11.2 µM | [14] 6.31 µM | [16] 10 µM
inactive: [4] | [17]

CCN(CC)CCOC(=O)C1(c2ccccc2)CCCC1
active: [20] 10.7 µM | [8] 2.82 µM
inactive: [1] | [2] | [7] | [9] | [11] | [12] | [13] | [15] | [16]

NS(=O)(=O)c1cc(C(=O)O)cc(N2CCCC2)c1Oc1ccccc1
not listed: [17] | [20]
inactive: all other assays above

C#C[C@]1(O)CC[C@H]2[C@@H]3CCc4cc(OC)ccc4[C@H]3CC[C@@]21C
not listed: [20]
inactive: all other assays above

CC(=O)NCCCCCC(=O)O
not listed: [5] | [11]
inactive: all other assays above

Cc1cc(NS(=O)(=O)c2ccc(N)cc2)nc(C)n1
not listed: [5]
inactive: all other assays above

CC(=O)OCC(=O)[C@H]1CC[C@H]2[C@@H]3CCC4=CC(=O)CC[C@]4(C)[C@H]3CC[C@]12C
not listed: [6] | [8]
inactive: all other assays above

NCc1ccccc1Sc1ccccc1CO
active: [8] 8.91 µM
not listed: [3] | [13] | [15] | [18] | [20]
inactive: all other assays above

CC(=O)NO
not listed: [4]
inactive: all other assays above

CCCc1ncc(C[n+]2ccccc2C)c(N)n1
not listed: [6] | [15]
inactive: all other assays above

Cc1ncc(CO)c(C=O)c1O
inactive: [1] | [7] | [8] | [9] | [10] | [11] | [12] | [13] | [14] | [16]

COc1cc(C)nc(-n2nc(C)cc2OC)n1
not listed: [2]
inactive: all other assays above

CCCN(CCc1cccs1)[C@H]1CCc2c(O)cccc2C1
active: [1] 10 µM | [3] 13.5 µM | [20] 6.75 µM | [5] 10.7 µM | [6] 15.1 µM | [7] 11.2 µM | [8] 3.16 µM | [9] 10 µM | [10] 8.91 µM | [12] 11.2 µM | [14] 12.6 µM | [16] 11.2 µM | [18] 10.7 µM | [19] 15.1 µM

CC(C)(C)NC[C@H](O)COc1nsnc1N1CCOCC1
active: [1] 7.08 µM | [8] 5.01 µM | [14] 7.94 µM | [16] 6.31 µM | [19] 15.1 µM
inactive: [4] | [15] | [17]

C#C[C@]1(OC(C)=O)CC[C@H]2[C@@H]3CCC4=C/C(=N/O)CC[C@@H]4[C@H]3CC[C@@]21CC
not listed: [2]
inactive: all other assays above

CN1CCN(C2=Nc3cc(F)ccc3Cc3ccccc32)CC1
active: [8] 7.08 µM
not listed: [3] | [10] | [13] | [16] | [17]
inactive: all other assays above

COc1ccc(CN(CCN(C)C)c2ncccn2)cc1
active: [8] 7.08 µM
not listed: [17] | [20]
inactive: all other assays above

CC[C@H](c1ccc(O)cc1)[C@@H](CC)c1ccc(O)cc1
not listed: [5]
inactive: all other assays above

CN1CCN(c2cc3c(cc2F)c(=O)c(C(=O)O)cn3-c2ccc(F)cc2)CC1
not listed: [3] | [6] | [8] | [14] | [15] | [17] | [18]
inactive: all other assays above
